Data taken from PubChem BioAssay AID1259339 (Broad Institute, 2017).
Activity calls are given as the source filed them.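 The calls were made as follows: active = fitted AC50 no higher than ten times the top tested dose (cut at about 90 µM in these data); inconclusive = flat curve with 30 to 70% signal loss, or bad fit; inactive = AC50 beyond ten times the top dose.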

Assay: AlphaLISA signal interference compounds, dose response, artefact control, biochemical, TruHit kit (AID 1259339)
Conditions: TruHit alphaLISA kit signal interference counterscreen; series mostly up to 80 µM

**Q.** With COc1cccc(NC(=O)CN(C)C(=O)c2cc3c(s2)CCC3)c1 as the molecule, how does the AC50 read?
**A.** 74.6 µM (active)

**Q.** Which AC50 does the source give for O=C(O)CCc1ccc(-c2cccs2)n1NC(=O)c1ccco1 here?
**A.** > 160 µM (inactive)

**Q.** For O=C(Nc1nccs1)c1cc(-c2ccco2)nc2ccccc12, which AC50 is on record?
**A.** 29 µM (active)

**Q.** With Cc1ccc(-c2cc(C(=O)NCc3ccco3)c3ccccc3n2)o1 as the molecule, how does the AC50 read?
**A.** 64.5 µM (active)

**Q.** Which AC50 does the source give for Cc1ccc2cc(CN(Cc3ccco3)S(C)(=O)=O)c(=O)[nH]c2c1 here?
**A.** inactive

**Q.** Which AC50 does the source give for CN(C)c1ccc(CN2C[C@H]3CC[C@@H]2CN(C(=O)c2ccncc2)C3)cn1 here?
**A.** inactive

**Q.** For O=C(COC(=O)c1ccc(F)cc1F)Nc1ncccn1, which AC50 is on record?
**A.** inactive

**Q.** Which AC50 does the source give for CCCN1CCCn2nc(CNC(=O)[C@H]3CC[C@@H](N)C3)cc2C1 here?
**A.** inactive

**Q.** With CC1=CCC(C(=O)O)C(C(=O)NC2CCCCC2)C1 (stereo unspecified) as the molecule, how does the AC50 read?
**A.** inactive

**Q.** Which AC50 does the source give for O=C(NCCCN1CCOCC1)c1cc(-c2ccco2)nc2ccccc12 here?
**A.** 27.5 µM (active)

**Q.** For CC(C)C(CC(=O)NCc1ccco1)c1ccco1 (stereo unspecified), which AC50 is on record?
**A.** 66.5 µM (active)

**Q.** With O=C(O)Cc1c[nH]c2cccc(O)c12 as the molecule, how does the AC50 read?
**A.** 11.3 µM (active)

**Q.** For O=C(Nc1nc(-c2nc3ccccc3s2)cs1)c1ccco1, which AC50 is on record?
**A.** inactive

**Q.** Which AC50 does the source give for CC(C(=O)N1CCCC1)N1CCN(c2ccccc2O)CC1 (stereo unspecified) here?
**A.** inactive

**Q.** Which AC50 does the source give for NC(=O)C1(N2CCCCC2)CCN(c2ncc(NC(=O)c3ccc(F)cc3)cc2C(=O)O)CC1 here?
**A.** inactive

**Q.** With COc1ccc(S(=O)(=O)N2CCN(C(=O)c3cc4c(s3)CCC4)CC2)cc1 as the molecule, how does the AC50 read?
**A.** > 160 µM (inactive)

**Q.** For O=C1C=C(c2ccccc2)Nc2ccccc2N1, which AC50 is on record?
**A.** inactive

**Q.** For COc1ccc(-c2nc(C)c(C(C)=O)n2O)cc1OC, which AC50 is on record?
**A.** inactive

**Q.** For CC1(C)Cc2ccccc2-c2nc(-c3ccccc3)oc(=O)c21, which AC50 is on record?
**A.** 33.4 µM (active)

**Q.** For O=C(NCCc1ccco1)c1ccc(OCc2cn3ccccc3n2)cc1, which AC50 is on record?
**A.** inactive

**Q.** For COC[C@]1(O)CCN(C(=O)CCN(C)S(C)(=O)=O)CC1(C)C, which AC50 is on record?
**A.** inactive

**Q.** For c1coc(-c2cn3ccc4ccccc4c3n2)c1, which AC50 is on record?
**A.** 81.7 µM (active)

**Q.** Which AC50 does the source give for CCCc1oc(C(=O)O)cc1CN here?
**A.** inactive

**Q.** With Cc1ccc(Nc2nc(C(=O)Nc3ccc(Cl)cc3)nc3ccccc23)cc1 as the molecule, how does the AC50 read?
**A.** inactive

**Q.** With O=[N+]([O-])c1cccc(-c2nnc3ccc4ccccc4n23)c1 as the molecule, how does the AC50 read?
**A.** inactive

**Q.** For Cc1cccc2nc(CSCc3ccco3)cn12, which AC50 is on record?
**A.** 74.7 µM (active)

**Q.** With O=S(=O)(c1ccccc1)N1CC2CN(Cc3ccc(O)cc3)C2C1 (stereo unspecified) as the molecule, how does the AC50 read?
**A.** inactive

**Q.** For Cc1ccc(-c2nn(-c3ccccc3)cc2CN(Cc2ccccc2)C(=O)CCC(=O)O)o1, which AC50 is on record?
**A.** 53.7 µM (active)

**Q.** For CCOC(=O)C1CCN(C(=O)CN(Cc2ccccc2)S(C)(=O)=O)CC1, which AC50 is on record?
**A.** inactive

**Q.** With COc1ccc(NC(=O)CN(C)C(=O)c2cc(-c3ccco3)nc3ccccc23)cc1 as the molecule, how does the AC50 read?
**A.** 36.6 µM (active)

**Q.** With CC(=O)c1sc2nc(-c3ccco3)ccc2c1N as the molecule, how does the AC50 read?
**A.** 43.6 µM (active)

**Q.** With Cc1cccc(Nc2nc(C(=O)Nc3cc(F)ccc3F)nc3ccccc23)c1 as the molecule, how does the AC50 read?
**A.** inactive

**Q.** Which AC50 does the source give for O=C(O)COc1ccc(-n2cccc2)cc1 here?
**A.** inactive

**Q.** With O=C(Nc1nc(-c2ccco2)c(-c2ccco2)s1)c1ccco1 as the molecule, how does the AC50 read?
**A.** 0.98 µM (active)

**Q.** For CCc1nc(OCc2ccco2)c2sc3nc4c(cc3c2n1)COC(C)(C)C4, which AC50 is on record?
**A.** inactive

**Q.** For CC(C)(C)c1ccc(-c2nc(C#N)c(NCc3ccncc3)o2)cc1, which AC50 is on record?
**A.** 22.1 µM (active)
